Source: PubChem
This is a sample that favours compounds with a hit; in the whole collection about 3.3% have one here.
Gli-Sufu antag = Gli-Sufu pathway antagonists, primary screen, luciferase luminescence, Sufu-KO-LIGHT cells, uHTS; Sufu-KO-LIGHT fibroblasts, Gli luciferase reporter luminescence; inhibition, % at 5 µM; actives 0.74% (n = 340,000);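 active = inhibition above about 55%, limit read from the data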;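 note: 0% = DMSO-treated cells and 100% = wells with medium but no cells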
Jurkat NFkB inh = inhibitors of induced NF-kB luciferase reporter, primary screen, TCR NF-kB activation inhibitor project, cell-based, luminescence, uHTS | Jurkat, PMA/ionomycin-induced NF-kB luciferase reporter | inhibition, % at 4 µM | actives 0.53% (n = 330,000) | AID 435003, 2010; in the data active = inhibition above about 50%
697 NFkB inh = inhibitors of PMA/ionomycin-induced NF-kB reporter, 697 cells, primary screen, B-cell NF-kB inhibitor project, cell-based, luminescence, uHTS; actives 0.33% (n = 330,000); 697 B-cell NF-kB luciferase reporter, 16 h; inhibition, % at 4 µM; in the data active = inhibition above about 35%
SMARCA2 act = SMARCA2 (BRM) function activators, primary screen, cell-based, luminescence, high throughput; AID 652017, 2013; actives 1% (n = 370,000); activation, % at 9.1 µM; MG213 cells, MMTV-luciferase reporter, dexamethasone, overnight; in the data active = activation above about 7.8%;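 note: 0% = vehicle wells and 100% = reference activator wells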
esBAF inh = Bmi1 luciferase reporter increase in mESCs, primary screen, esBAF inhibitor project, mouse ES cells, Bmi1 luciferase knock-in, single point; 24 h; 100% = twice the neutral-well signal; reporter increase, % at 12.5 µM; actives 2% (n = 350,000); AID 602393, 2012; in the data active = activation above about 40%;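 note: 0% = median of the plate's neutral control wells and 100% = double that signal; a rise in the Bmi1 reporter signal indicates esBAF inhibition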
Gli-Sufu confirm = Gli-SUFU pathway antagonists, confirmation, single concentration, luciferase luminescence, Sufu-KO-LIGHT cells; shares compounds with Gli-Sufu antag; Gli luciferase reporter; inhibition, % at 5 µM; actives 40% (n = 2,500); AID 602428, 2012;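 active = mean inhibition at 5 µM reaching about 45%, limit read from the data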;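 note: plate controls were DMSO-treated cells for no effect and wells lacking cells for full effect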
SufuKO cytotox = cytotoxicity in Sufu-KO-LIGHT cells, confirmation, cytotoxicity control for Gli-SUFU antagonist project, cell-based, ATP luminescence, single concentration; shares compounds with Gli-Sufu antag; cytotoxicity, % at 5 µM; actives 32% (n = 2,500);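 active = mean cytotoxicity at 5 µM above about 25%, limit read from the data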;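 note: cells exposed to compound overnight for roughly 16 to 18 hours; plate controls were DMSO wells with cells for no effect and medium without cells for full effect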
Wnt3a cs = Wnt3a reporter signal inhibition, confirmation, counter-screen for Gli-SUFU antagonist project, Wnt-LIGHT cells, luminescence, single concentration; Wnt3a-driven luciferase reporter; actives 20% (n = 2,500); inhibition, % at 6.25 µM; shares compounds with Gli-Sufu antag; AID 651995, 2013;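 active = mean inhibition above about 25%, limit read from the data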
* = called active by the depositor; · = not tested or not shown.

SMILES	Gli-Sufu antag	Jurkat NFkB inh	697 NFkB inh	SMARCA2 act	esBAF inh	Gli-Sufu confirm	SufuKO cytotox	Wnt3a cs
Cc1cc(C(C)(C)C)ccc1OCCn1ccnc1	55.2*	7.5	-14.7	-4.4	-2.0	29.8	6.0	-10.5
COc1ccc2[nH]c3c(N4CC(C)OC(C)C4)ncnc3c2c1 (configuration not stated)	33.2	6.2	29.8	0.9	·	·	·	·
Cc1nc(N/N=C\c2ccc3c(c2)OCO3)sc1C	-94.1	-80.4	-181.3	3.5	37.9	·	·	·
COc1ccc(NC(=S)N2CCC(Cc3ccccc3)CC2)cc1	61.8*	-5.9	20.9	-1.6	·	44.7	10.3	13.1
O=C(N/N=C/c1ccccc1O)c1cccc(C(F)(F)F)c1	66.1*	41.6	-1.0	-3.0	·	61.8*	35.7*	57.8*
COC(=O)C[C@@H]1CC[C@@H]2[C@H](COc3ccc(NC(=O)c4cnccn4)cc3C(=O)N2C)O1	·	·	·	·	-2.6	·	·	·
O=c1c2c(nc3cc(-c4ccc(F)cc4)[nH]n13)CCCC2	-41.0	-97.1	-207.1	1.4	-49.6	·	·	·
CN(CC(=O)Nc1ccccc1Cl)C(=O)CN1C(=O)C2CC=CCC2C1=O (configuration not stated)	54.9	-4.9	-2.2	-2.9	-4.8	5.1	-1.4	10.2
CC(=O)Nc1ccc(SCC(=O)c2cc(C)n(-c3ccccc3)c2C)cc1	51.4	-27.2	-90.0	-3.7	-22.2	70.2*	6.2	77.4*
CCc1ccccc1NC(=O)CN(c1cccc(OC)c1)S(C)(=O)=O	92.2*	-6.8	-20.8	-3.4	-1.2	12.9	5.8	-10.6
CCN(CC)c1ccc(CNc2nc3ccccc3n2CCN2CCOCC2)cc1	51.6	-0.2	-27.3	-3.4	18.1	31.1	23.8	-39.3
CO[C@H]1CN(C)C(=O)c2cc(NS(C)(=O)=O)ccc2OC[C@H](C)N(C(=O)C2CC2)C[C@H]1C	·	·	·	·	-0.8	·	·	·
S=C(Nc1ccccc1)N1CCC(Cc2ccccc2)CC1	53.3	19.7	-6.4	1.7	11.2	66.1*	26.9*	22.5
CCc1nc2ccccc2c(NC(=O)CN2CCC(C)CC2)c1C	50.5	2.0	-21.1	-1.6	-6.3	18.3	8.3	-3.1
C/C=C/c1ccc2c(c1)O[C@@H](CN(C)C(=O)c1cccc(F)c1)[C@H](C)CN([C@@H](C)CO)S2(=O)=O	·	·	·	·	-9.9	·	·	·
CO[C@H](CN(C)C(=O)C1CCOCC1)[C@@H](C)CN(C(=O)Nc1ccc(F)cc1)[C@H](C)CO	·	·	·	·	6.6	·	·	·
C[C@@H]1CCCCO[C@H](CN(C)C(=O)CCCN(C)C)[C@@H](C)CN([C@@H](C)CO)C(=O)c2cc(N(C)C)ccc2O1	·	·	·	·	2.5	·	·	·
CC(C)(C)C(=O)NC(=S)Nc1ccccc1C(=O)NC1CCCCC1	76.2*	7.5	-13.9	-1.9	-3.0	21.1	46.2*	-20.6
COc1cc2c(c(OC)c1OC)-c1ccc(SC)c(=O)cc1C(NC(=O)c1ccccc1)CC2 (configuration not stated)	63.2*	·	·	1.8	·	66.2*	50.9*	45.5*
Cc1ccc(S(=O)(=O)NCC[C@H]2CC[C@@H](NC(=O)Nc3ccccc3F)[C@H](CO)O2)cc1	·	·	·	·	-4.3	·	·	·
O=C(Nc1cccc(F)c1)Nc1ccc(Cl)cn1	-91.3	-19.1	-37.1	1.9	31.9	·	·	·
CCOC(=O)N1CCC(NC(=O)c2ccc3c(c2)N=C(CC)c2cc(C)ccc2S3)CC1	19.2	43.3	-39.2	-6.2	5.4	·	·	·
CC(C)CC#Cc1cnc2c(c1)C(=O)N([C@H](C)CO)C[C@@H](C)[C@@H](CN(C)C(=O)c1cccnc1)O2	·	·	·	·	1.8	·	·	·
